HttQ103 aggreg: reduces HttQ103-GFP aggregates in PC12 cells; PC12 HttQ103-GFP aggregates, Acumen cytometry, 40 h; Potency, µM (doses to about 46.1 µM), without a hit: at the top dose activity change, negative = inhibition, usual class: inhibitors; 220,000 tested, 1.1% active; also: potency is read from the fitted curve at half-maximal effect; % is scaled to controls: 0 for no effect and ±100 for the full control effect; nearly all actives have a fitted effect of over 60% in size
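Multiplexed with ATP-based cell death, this channel scores GFP aggregates in PC12 cells expressing inducible HTTex1-Q103-GFP. Induction used 100 nM tebufenozide; compounds were tested in concentration series.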
HTT ATP protect: cytoprotection in Huntington HTT-Q103 PC12 cell model. Potency, µM (doses to about 56.4 µM), inactives show cytoprotection (ATP increase), usual class: activators. 230,000 tested, 0.14% active. AID 1471. PC12 HTT-Q103 induced, cytoprotection, ATP luminescence, 40 h; also: potency is read from the fitted curve at half-maximal effect; % of control where 0% means no effect; nearly all actives have a fitted effect of over 45% in size
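PC12 cells stably carrying ecdysone-inducible Htt exon 1 (Q103)–GFP were induced with 100 nM tebufenozide (final) alongside library compounds in a dose series. Cytoprotection was scored as retained ATP by ATPlite luminescence.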
IMPase Li inh: membrane-permeable IMPase blocker, potentiated with lithium. 210,000 tested, 0.35% active. AID 1457. CHO-M1 cells, IP1 TR-FRET (IP-One), carbachol + lithium. Potency, µM (doses to about 59.4 µM), for inactives: top-dose activity, negative = IMPase inhibition, actives largely listed as inhibitors;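 also: IP1 builds up when IMPase is blocked and the TR-FRET signal falls; potency is read from the fitted curve at half-maximal effect; plate controls were basal vehicle for no effect and high inhibitor control for full effect; nearly all actives have a fitted effect of over 50% in size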
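Lithium-sensitised IP1 accumulation assay; M1-expressing CHO cells treated 30 min at 37C with compound. Competitive antibody detection by time-resolved FRET followed a 10 min room-temperature lysis step.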
HPGD block: inhibitors of human 15-hydroxyprostaglandin dehydrogenase (HPGD). P15428. purified HPGD, NADH fluorescence kinetic, PGE2 substrate. Potency, µM, for the others: at the top dose activity change, negative = inhibition, hits mostly inhibitors. 150,000 tested, 4.3% active. AID 894; active = well fitted inhibition curve with a large enough effect, not every such curve was filed as active; inconclusive = small, poorly fitted or top-dose-only effect, or another doubt; inactive = no such curve, though single readings can be large or run the other way; also: potency is read from the fitted curve at half-maximal effect; % is scaled to controls: 0 for no effect and ±100 for the full control effect
Target sequence (P15428 whole entry, looked up): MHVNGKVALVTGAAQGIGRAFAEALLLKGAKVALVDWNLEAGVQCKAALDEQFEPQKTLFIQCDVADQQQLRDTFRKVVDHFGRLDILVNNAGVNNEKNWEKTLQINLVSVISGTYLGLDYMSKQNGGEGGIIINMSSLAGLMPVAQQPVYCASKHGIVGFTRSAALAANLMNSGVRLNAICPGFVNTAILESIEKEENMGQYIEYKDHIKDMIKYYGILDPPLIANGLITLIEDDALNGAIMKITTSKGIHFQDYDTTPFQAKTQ
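NADH formation kinetics: reaction with 30 uM PGE2 and 1 mM NAD+ (final), 20 nM enzyme, Tris-HCl pH 8 with Tween 20, after 15 min compound preincubation at room temperature. Fluorescence change, last versus first of five reads.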
IMPase cell inh: cell-permeable inhibitors of inositol monophosphatase (IMPase); P97697; CHO-M1 cells, IP1 accumulation, HTRF TR-FRET ratio; inhibition (IP1 accumulation), % at 46.1 µM; 120,000 tested, under 10 active; AID 901; active = well fitted curve in the direction sought with a large enough effect in the signal ratio, not every such curve was filed as active; inconclusive = small, poorly fitted or top-dose-only effect, or a change in a side signal; inactive = no such curve, though single readings can be large or run the other way; the % refers to the signal ratio;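 also: cells stimulated with carbachol in lithium chloride buffer; plate controls were DMSO basal wells for no effect and reference inhibitor wells for full effect; higher means more IMPase inhibition seen as more IP1 and lower FRET ratio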
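CHO-M1 cells (CHO stably expressing M1 receptor), compound up to 46 uM final, stimulated with carbachol (50 uM as added) in buffer with 50mM LiCl, pH 7.4, 30 min at 37C. Cytosolic IP1 read by TR-FRET; AC50 from Hill fits.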
ALDH1A1 block: inhibitors of human aldehyde dehydrogenase 1A1; P00352; Purified ALDH1A1, NADH fluorescence, propionaldehyde substrate; Potency, µM (top dose mostly 75.3 µM), for inactives: at the highest dose activity, negative = inhibition, most hits filed as inhibitors; 220,000 tested, 7.3% active; AID 1030; active = well fitted inhibition curve with a large enough effect, not every such curve was filed as active; inconclusive = small, poorly fitted or top-dose-only effect, or another doubt; inactive = no such curve, though single readings can be large or run the other way;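 also: potency is read from the fitted curve at half-maximal effect; plate controls were no enzyme wells and a reference inhibitor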
Target sequence (P00352 whole entry, looked up): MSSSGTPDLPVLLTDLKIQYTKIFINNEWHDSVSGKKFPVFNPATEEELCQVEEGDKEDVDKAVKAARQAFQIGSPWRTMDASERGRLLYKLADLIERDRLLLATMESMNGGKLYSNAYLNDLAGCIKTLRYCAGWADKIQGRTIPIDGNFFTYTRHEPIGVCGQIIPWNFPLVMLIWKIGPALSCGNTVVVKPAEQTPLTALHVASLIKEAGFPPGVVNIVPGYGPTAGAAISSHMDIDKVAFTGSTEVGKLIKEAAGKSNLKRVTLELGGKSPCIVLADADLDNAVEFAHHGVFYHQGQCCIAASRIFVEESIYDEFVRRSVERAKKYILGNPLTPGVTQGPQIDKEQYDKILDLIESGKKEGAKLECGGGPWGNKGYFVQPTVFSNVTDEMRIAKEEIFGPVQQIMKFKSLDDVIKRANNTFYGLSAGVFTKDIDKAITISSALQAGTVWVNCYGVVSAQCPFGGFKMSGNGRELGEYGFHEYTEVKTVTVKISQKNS
* = called active by the depositor; ? = inconclusive; / = no result shown; [ ] = remark or other dose. Hits are enriched below; roughly 9.4% of the tested compounds scored in any of these assays. Unless noted, calls follow the shape of the dose curve; as a rule, active = well fitted curve in the direction sought with a large enough effect; inconclusive = small, poorly fitted or top-dose-only effect, or another doubt; inactive = no such curve, though single readings can be large; an effect the other way counts as inactive or inconclusive.

SMILES	HttQ103 aggreg	HTT ATP protect	IMPase Li inh	HPGD block	IMPase cell inh	ALDH1A1 block
O=C(Cc1ccc(Cl)cc1)NC1CC1	-8%	-10%	-7%	/	/	8%
CCCc1cc(C(N)=O)c(NC(=O)c2ccoc2C)s1	-12%	11%[10 µM]	18%[38.3 µM]	?	8	18µM*
CCOC(=O)CSc1nc2sc3c(c2c(=O)[nH]1)CC(C)(CC)OC3 (configuration not stated)	18%	-16%	-6%[38.3 µM]	-9%	-6	?
COc1ccc(Br)c(C(=O)Nc2ccc(F)cc2)c1	-6%[9.22 µM]	3%[10 µM]	/	/	/	3%
CC1=C(/C=C/C(C)=C/C=C/C(C)=C/C(=O)O)C(C)(C)CCC1O (configuration not stated)	/	-18%	18%	/	/	6.3µM*
Cc1cccc2nc(Cn3c(=O)n(CCCC(=O)NCc4ccco4)c(=O)c4ccccc43)cc(=O)n12	-9%	/	-1%	28µM*	/	20µM*
CCCCn1c(-c2nonc2N)nc2ccccc21	?	-60%[10 µM]	2%[38.3 µM]	-19%	-12	4%
COc1ccc(COC(=O)N/N=C2/C[C@@H](O)[C@@H](O)[C@@H]3[C@@H]4C(=O)N(Cc5ccc6c(c5)OCO6)C(=O)[C@H]4CC[C@@H]23)cc1	/	-30%[10 µM]	/	/	/	-10%[13.5 µM]
O=S(=O)(c1ccccc1)N1CCC[C@@]2(CCN(c3ncccn3)C2)C1	/	?	8%	-9%	/	?
C[N+](C)(C)CC(=O)N/N=C\c1ccncc1	/	3%[10 µM]	-15%	-7%	/	-4%[13.5 µM]
Cc1ccc(S(=O)(=O)CCSc2cccc(C(=O)Nc3ccccc3C(=O)O)c2)cc1	1%	-2%[10 µM]	1%	16µM*	/	?
CC(C)CNS(=O)(=O)c1ccc(NC(=O)Cn2nc(-c3ccc(F)cc3)ccc2=O)cc1	21%	17%[10 µM]	-9%	7.9µM*	/	5%
COc1ccccc1-n1nnnc1SCC(=O)Nc1ccccn1	-9%	-16%	17%[38.3 µM]	-15%	3	0.63µM*
Cc1ccc(CNC(=O)CC2Nc3c4ccccc4nc(=S)n3C2=O)cc1 (configuration not stated)	3%	1%[10 µM]	5.6µM*	/	/	-14%
Cc1sc(NC(=O)/C=C/C(=O)O)c(C(N)=O)c1-c1ccc(C(C)(C)C)cc1	-4%	-1%[10 µM]	7%	25µM*	/	13µM*
CCn1c(N)c(C(=O)NCc2ccc3c(c2)OCO3)sc1=S	-9%	-13%[0.074 µM]	26%[38.3 µM]	16µM*	-3	20µM*
c1ccc(CNc2ncnc3ccc(-c4ccc5c(c4)OCO5)cc23)cc1	/	-247%	6%	/	/	?
CCOC(=O)CNCCC(=O)c1ccc(Br)cc1	8%	34%[10 µM]	4%	?	/	0.28µM*
O=S1(=O)OC(c2ccc(O)cc2)(c2ccc(O)cc2)c2ccccc21	6%	5%[10 µM]	4%	0%	/	14%[13.5 µM]
CCOC(=O)CSc1nnc(CNc2cccc(Cl)c2)n1-c1ccccc1	-21%	8%	21%[38.3 µM]	3%	?	?
O=C(CC1(O)C(=O)N(Cc2ccccc2Cl)c2ccccc21)c1ccco1 (configuration not stated)	-12%	-15%[0.074 µM]	17%[38.3 µM]	-1%	3	1.3µM*
CC12CCC(C(=O)NCc3ccccc3)(OC1=O)C2(C)C (configuration not stated)	4%	-4%	23%[38.3 µM]	-13%	4	-13%
N#CCc1c(C#N)c(N)nc(N2CCN(C=O)CC2)c1C#N	2%	-19%	3%	/	/	7.1µM*
CCCCC(=O)Nc1cccc(NC(=O)c2cccc([N+](=O)[O-])c2)c1	18%[9.22 µM]	-16%	2%	/	/	-1%
COC(=O)NC(c1ccco1)C(C(C)=O)C(=O)OC (configuration not stated)	/	-23%[10 µM]	/	/	/	4%[13.5 µM]
SMILES	HttQ103 aggreg	HTT ATP protect	IMPase Li inh	HPGD block	IMPase cell inh	ALDH1A1 block
Cc1ccc(C2=NN(C(=O)CCC(=O)O)C(c3cccs3)C2)cc1 (configuration not stated)	18%[9.22 µM]	21%[10 µM]	/	/	/	/
COc1ccc(-n2c(C)cc(-c3csc(NC(=O)c4ccc(S(=O)(=O)N(C)C)cc4)n3)c2C)cc1	11%	10%[10 µM]	-5%	-4%	/	2.2µM*
CCOC(=O)C1CSC(Cc2ccc(OCc3ccc([N+](=O)[O-])cc3)cc2)N1 (configuration not stated)	/	-86%	10%	-23%	/	5%
CCN(CC(=O)Nc1ccc2c(c1)CCC2)Cc1nc2ccccc2c(=O)[nH]1	11%	21%[10 µM]	13%	-24%	0	14µM*
O=C(O)/C=C/C(=O)Nc1ccc(Oc2ccccc2)cc1	-6%[9.22 µM]	-2%[10 µM]	/	/	/	/
COC(=O)c1c(NC(=O)c2nc3ccccc3s2)sc2c1CCN(C(C)=O)C2	4%	9%	14%[38.3 µM]	-29%	9	13µM*
Cc1nc2[nH]c(=O)[nH]c(=O)c2[nH]1	/	?	18%	-10%	/	-9%
COc1ccc(C2C(C(N)=O)=C(C)Nc3nc(CCCO)nn32)c(OC)c1 (configuration not stated)	/	/	/	/	2	/
O=S(=O)(c1ccccc1)N1CCC2(CCN(Cc3nccs3)CC2)CC1	/	9%	18%	-12%	/	8%
O=C1SC(SCc2ccccc2)=N/C1=C\c1ccco1	?	14%[0.074 µM]	6%[38.3 µM]	-6%	?	-8%
O=C(O)CC(SCC(=O)Nc1ccc(S(=O)(=O)N2CCCC2)cc1)C(=O)O (configuration not stated)	17%	13%	1%	/	/	8.9µM*
Cc1ccc(-c2cn3cccnc3n2)cc1	-5%	-232%	10µM*	/	/	?
Cc1ccccc1-c1nc(NCc2cccnc2)c2ccccc2n1	/	4%	16%	-24%	/	22µM*
Fc1ccc(-c2csc(=S)[nH]2)cc1	3%	-17%	4%	/	/	3.5µM*
CC1(C)Cc2c(c(=S)nc(-c3ccccc3)n2CCCN2CCOCC2)CO1	-14%	-12%[0.074 µM]	-2%	-18%	-2	-5%
C=CCn1c(SCc2csc(C)n2)nc2sc3c(c2c1=O)CCCCC3	?	-4%	46%[38.3 µM]	-6%	4	22µM*
Cc1cccc(-c2c3c(=O)n(C)c(=O)n(C)c3c3c(C)nc4ccccc4n23)c1	/	/	/	/	9	/
O=C(CSc1nnc(-c2ccncc2)n1Cc1ccco1)OC1CCCCC1	4%	-5%	13%[38.3 µM]	-24%	2	?
